Some test systems named below: RPMI-8226 leukemia; OVCAR-8 ovarian; OVCAR-5 ovarian; OVCAR-4 ovarian; SK-OV-3 ovarian; IGROV1 ovarian; OVCAR-3 ovarian; HS 578T breast; NCI/ADR-RES ovarian; T-47D breast; BT-549 breast; MDA-MB-435 melanoma; SW-620 colon; MCF7 breast; HCT-116 colon; HCC-2998 colon; KM12 colon.
Assay in all cases: NCI-60 one-dose screen, 48 h (100 = growth as untreated, 0 = no growth, -100 = all killed)
Details in all cases: 10 µM unless noted

The panel holds about 83,000 compounds, 20% with a hit somewhere; the sample as a whole holds those more often.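 Testing used 96-well plates and a 48-hour single-concentration exposure. Example: -40 means 40% of the starting cells died.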 Unmarked numbers belong to inactive results. Active and inactive are the calls of the source. Rule for the calls: active = growth percent below 10; inactive = the rest.

`COc1cc(/C=C/C(=O)N2CCN(C(=O)/C=C/c3ccccc3)CC2)cc(OC)c1OC`: the growth is 95.5% in the assay on RPMI-8226 leukemia; 98.1% in the assay on OVCAR-8 ovarian; 117% in the assay with OVCAR-5 ovarian; 97.1% in the assay on OVCAR-4 ovarian; 122% in the assay with SK-OV-3 ovarian; 115% with IGROV1 ovarian. For the same compound, the growth was 120% in the assay on OVCAR-3 ovarian; 113% with HS 578T breast; 108% in the assay on NCI/ADR-RES ovarian; 110% with T-47D breast; 104% with BT-549 breast; 111% with MDA-MB-435 melanoma. For the same compound, the growth with SW-620 colon is 109%; in the assay with MCF7 breast, 110%; with HCT-116 colon, 105%; in the assay on HCC-2998 colon it was 102%; in the assay on KM12 colon, 118%.
Turning to `Cc1cc(=O)n2n1-c1ccc(Cl)cc1NC(=O)C2`, the growth in the assay on RPMI-8226 leukemia is 99.2%; with OVCAR-8 ovarian it was 97%; in the assay with OVCAR-5 ovarian, 103%; in the assay with OVCAR-4 ovarian it was 98.8%; in the assay with SK-OV-3 ovarian it was 109%; in the assay on IGROV1 ovarian it was 112%. Also, the growth in the assay with OVCAR-3 ovarian was 108%; in the assay on HS 578T breast, 117%; in the assay on NCI/ADR-RES ovarian, 108%; in the assay on T-47D breast, 118%; with BT-549 breast, 104%; with MDA-MB-435 melanoma, 88.2%. For the same compound, the growth with SW-620 colon was 109%; with MCF7 breast, 94.1%; in the assay with HCT-116 colon, 107%; in the assay on HCC-2998 colon, 110%; with KM12 colon, 114%.
With `O=C(/C=C/c1cccnc1)NCCCCC1CCCN(C(=O)c2ccccc2)C1` (stereo not drawn), the growth is 36.9% in the assay on RPMI-8226 leukemia; 22% in the assay with OVCAR-8 ovarian; 96.1% in the assay on OVCAR-5 ovarian; 89.2% with OVCAR-4 ovarian; 91.6% with SK-OV-3 ovarian; 33.8% in the assay with IGROV1 ovarian. In addition, the growth is 74.7% with OVCAR-3 ovarian; 52.2% in the assay on HS 578T breast; 32.1% with NCI/ADR-RES ovarian; 47.3% in the assay with T-47D breast; 73.7% in the assay on BT-549 breast; 7.35% (active) with MDA-MB-435 melanoma. Besides, the growth was 25.5% with SW-620 colon; 54.4% in the assay with MCF7 breast; 7.85% (active) with HCT-116 colon; 46.6% in the assay with HCC-2998 colon; 43.9% with KM12 colon.
`Clc1ncn[nH]1`: the growth in the assay with RPMI-8226 leukemia is 102%; in the assay with OVCAR-8 ovarian it was 92%; in the assay on OVCAR-5 ovarian, 107%; in the assay on OVCAR-4 ovarian it was 100%; in the assay with SK-OV-3 ovarian, 96.3%; in the assay with IGROV1 ovarian it was 105%. Moreover, the growth was 105% with OVCAR-3 ovarian; 106% in the assay on HS 578T breast; 106% in the assay on NCI/ADR-RES ovarian; 99.5% in the assay with T-47D breast; 105% with BT-549 breast; 96.9% in the assay with MDA-MB-435 melanoma. Besides, the growth was 111% with SW-620 colon; 90.3% in the assay with MCF7 breast; 108% in the assay on HCT-116 colon; 89.8% in the assay on HCC-2998 colon; 101% in the assay on KM12 colon.
As for `COc1ccc(-c2nn(-c3cccc(Cl)c3)cc2C2CC(c3ccccc3)=NN2C(C)=O)cc1` (stereo not drawn), the growth is 97.6% with RPMI-8226 leukemia; 56.3% in the assay with OVCAR-8 ovarian; 80.9% with OVCAR-5 ovarian; 23.3% in the assay on OVCAR-4 ovarian; 32.2% in the assay on SK-OV-3 ovarian; 57% in the assay with IGROV1 ovarian. Further, the growth with OVCAR-3 ovarian is 80.6%; with HS 578T breast, 43.2%; in the assay on NCI/ADR-RES ovarian, 74.3%; in the assay with T-47D breast, 44.7%; in the assay on BT-549 breast it was 74.7%; with MDA-MB-435 melanoma, 88.5%. Besides, the growth with SW-620 colon is 73.6%; in the assay with MCF7 breast, 68%; in the assay with HCT-116 colon, 60.9%; in the assay with HCC-2998 colon it was 95.4%; with KM12 colon, 96.4%.
For the compound `C/C(=C\CCc1ccoc1)CC/C=C(\C)CCCN1CCC(CO)CC1`, the growth with RPMI-8226 leukemia is 3.35% (active); with OVCAR-8 ovarian, 77.7%; with OVCAR-5 ovarian it was 76.4%; with OVCAR-4 ovarian, 52.5%; with SK-OV-3 ovarian it was 65.1%; with IGROV1 ovarian it was 67.8%. The growth with OVCAR-3 ovarian is 82.4%; with HS 578T breast, 57.5%; in the assay with NCI/ADR-RES ovarian, 73.4%; in the assay on T-47D breast it was 35.9%; with BT-549 breast, 54.2%; with MDA-MB-435 melanoma, 44.2%. Further, the growth is 18.2% in the assay on SW-620 colon; 28.9% with MCF7 breast; 31% in the assay with HCT-116 colon; 46.5% in the assay on HCC-2998 colon; 44.6% in the assay on KM12 colon.
Turning to `COC(=O)CCC1=C(CC(=O)OC)C(C)=N/C1=C\c1[nH]c(-c2ccc[nH]2)cc1OC`, the growth in the assay with RPMI-8226 leukemia was -42.3% (active); in the assay on OVCAR-8 ovarian it was 9.85% (active); in the assay with OVCAR-5 ovarian, 65%; in the assay with OVCAR-4 ovarian, 27.4%; with SK-OV-3 ovarian it was 64.6%; with IGROV1 ovarian, 42.1%. Also, the growth in the assay on OVCAR-3 ovarian is 17.4%; in the assay on HS 578T breast, 52.2%; in the assay on NCI/ADR-RES ovarian, 17.5%; in the assay with T-47D breast, 40.1%; in the assay with BT-549 breast, 52.3%; in the assay on MDA-MB-435 melanoma, 17.3%. The growth is 21.5% in the assay on SW-620 colon; 3.83% (active) in the assay with MCF7 breast; 9.33% (active) in the assay with HCT-116 colon; 33.7% in the assay with HCC-2998 colon; 28.1% in the assay with KM12 colon.
In the case of `COC1=CC(c2ccc[nH]2)=N/C1=C\c1[nH]c(C)c(C(=O)CCC(=O)Oc2ccc3c(c2)CCC2C3CC[C@]3(C)C(=O)CC[C@@H]23)c1C` (stereo partly drawn), the growth in the assay with RPMI-8226 leukemia was 68.3%; in the assay on OVCAR-8 ovarian, 80.8%; in the assay with OVCAR-5 ovarian it was 55.6%; in the assay with OVCAR-4 ovarian, 67.7%; in the assay with SK-OV-3 ovarian, 85.5%; in the assay with IGROV1 ovarian, 79.5%. The growth is 89.1% in the assay with OVCAR-3 ovarian; 69.8% in the assay on HS 578T breast; 82.3% in the assay on NCI/ADR-RES ovarian; 79.2% in the assay on T-47D breast; 70.2% in the assay with BT-549 breast; 93.7% with MDA-MB-435 melanoma. The growth in the assay on SW-620 colon was 27.9%; with MCF7 breast, 50.2%; in the assay with HCT-116 colon, 20.3%; with HCC-2998 colon it was 79.8%; with KM12 colon, 53.6%.
With `CCCCCCCCCCSc1ncnc2nc[nH]c12`, the growth in the assay on RPMI-8226 leukemia was 51.4%; with OVCAR-8 ovarian, 67.5%; with OVCAR-5 ovarian it was 101%; in the assay on OVCAR-4 ovarian, 61.3%; in the assay on SK-OV-3 ovarian, 85%; in the assay with IGROV1 ovarian it was 75.1%. The growth is 71.1% in the assay with OVCAR-3 ovarian; 91.4% in the assay with HS 578T breast; 54.5% in the assay with NCI/ADR-RES ovarian; 47.9% in the assay on T-47D breast; 75.8% with BT-549 breast; 76.6% in the assay on MDA-MB-435 melanoma. The growth in the assay on SW-620 colon is 86.5%; with MCF7 breast, 75.9%; with HCT-116 colon it was 48.8%; with HCC-2998 colon it was 78.1%; in the assay with KM12 colon it was 85.1%.

(Values after PubChem BioAssay (NCI).)
